# Source: PubChem BioAssay AID1159580 (chemical genetic matrix, 2015)
# Where “and” joins values, the source holds several entries; their conditions need not be identical. Equal entries are not always repeated. The campaign covered roughly 5,500 compounds. About 2,000 (36%) were called active. About 18% were inconclusive and are not listed. This is one part of the list. A number with no mark means an inactive call. Rule as the data show it: active = normalized growth mostly below about 0.91 (no sharp cut-off); inconclusive = no clear call, values can overlap the other calls; inactive = mostly above about 0.92.
# Assay: chemical genetic growth profiling, strain panel (AID 1159580);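 also: tested at 20 µM; growth read once vehicle control cultures reached saturation at 30 °C; 1 = growth at the plate median or of vehicle wells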
# Conditions: S. cerevisiae deletion strains, growth OD
smiles,measurement,setting,value
Nc1c2ccccc2nc2ccccc12,normalized growth,"locus YAL013W, strain DEP1, stronger effect = lower value",0.734 (active)
same,normalized growth,"locus YAL021C, strain ccr4, stronger effect = lower value",0.568 (active)
same,normalized growth,"locus YAL026C, strain drs2, stronger effect = lower value",0.675 (active)
same,normalized growth,"locus YAL030W, strain snc1, stronger effect = lower value",0.566 (active)
same,normalized growth,"locus YBL061C, strain skt5, stronger effect = lower value",0.754 (active)
same,normalized growth,"locus YBR009C, strain hhf1, stronger effect = lower value",0.378 (active)
same,normalized growth,"locus YBR021W, strain FUR4, stronger effect = lower value",1.02
same,normalized growth,"locus YBR023C, strain chs3, stronger effect = lower value",0.759 (active)
same,normalized growth,"locus YBR171W, strain sec66, stronger effect = lower value",1.09
same,normalized growth,"locus YBR229C, strain ROT2, stronger effect = lower value",1.01
same,normalized growth,"locus YBR231C, strain swc5, stronger effect = lower value",0.61 (active)
same,normalized growth,"locus YBR279W, strain paf1, stronger effect = lower value",0.55 (active)
same,normalized growth,"locus YCL011C, strain gbp2, stronger effect = lower value",0.526 (active)
same,normalized growth,"locus YCL016C, strain dcc1, stronger effect = lower value",0.453 (active)
same,normalized growth,"locus YCL029C, strain bik1, stronger effect = lower value",0.412 (active)
same,normalized growth,"locus YCL061C, strain MRC1, stronger effect = lower value",0.801 (active)
same,normalized growth,"locus YCL069W, strain vba3, stronger effect = lower value",0.732 (active)
same,normalized growth,"locus YCR088W, strain abp1, stronger effect = lower value",0.737 (active)
same,normalized growth,"locus YDL005C, strain med2, stronger effect = lower value",0.781 (active)
same,normalized growth,"locus YDL035C, strain GPR1, stronger effect = lower value",0.478 (active)
same,normalized growth,"locus YDL040C, strain nat1, stronger effect = lower value",0.838 (active)
same,normalized growth,"locus YDL074C, strain BRE1, stronger effect = lower value",0.484 (active)
same,normalized growth,"locus YDL101C, strain DUN1, stronger effect = lower value",0.782 (active)
same,normalized growth,"locus YDL134C, strain PPH21, stronger effect = lower value",0.729 (active)
same,normalized growth,"locus YDL185W, strain tfp1, stronger effect = lower value",1
same,normalized growth,"locus YDL192W, strain arf1, stronger effect = lower value",0.622 (active)
same,normalized growth,"locus YDR001C, strain nth1, stronger effect = lower value",0.89 (active)
same,normalized growth,"locus YDR069C, strain doa4, stronger effect = lower value",0.5 (active)
same,normalized growth,"locus YDR101C, strain arx1, stronger effect = lower value",0.483 (active)
same,normalized growth,"locus YDR137W, strain rgp1, stronger effect = lower value",0.983
same,normalized growth,"locus YDR150W, strain NUM1, stronger effect = lower value",0.838 (active)
same,normalized growth,"locus YDR159W, strain sac3, stronger effect = lower value",0.875
same,normalized growth,"locus YDR162C, strain NBP2, stronger effect = lower value",0.698 (active)
same,normalized growth,"locus YDR195W, strain ref2",1.23 [resistant] (active)
same,normalized growth,"locus YDR297W, strain sur2, stronger effect = lower value",0.662 (active)
same,normalized growth,"locus YDR318W, strain mcm21, stronger effect = lower value",0.565 (active)
same,normalized growth,"locus YDR334W, strain swr1, stronger effect = lower value",0.93
same,normalized growth,"locus YDR335W, strain msn5, stronger effect = lower value",0.782 (active)
same,normalized growth,"locus YDR388W, stronger effect = lower value",0.481 (active)
same,normalized growth,"locus YDR392W, strain spt3, stronger effect = lower value",0.825
same,normalized growth,"locus YDR502C, strain sam2, stronger effect = lower value",0.513 (active)
same,normalized growth,"locus YEL003W, strain gim4, stronger effect = lower value",0.679 (active)
same,normalized growth,"locus YEL037C, strain rad23, stronger effect = lower value",0.57 (active)
same,normalized growth,"locus YEL061C, strain CIN8 (second series), stronger effect = lower value",0.885 (active)
same,normalized growth,"locus YEL061C, strain CIN8, stronger effect = lower value",0.793 (active)
same,normalized growth,"locus YER015W, strain faa2, stronger effect = lower value",0.693 (active)
same,normalized growth,"locus YER016W, strain bim1, stronger effect = lower value",0.69 (active)
same,normalized growth,"locus YER110C, stronger effect = lower value",0.977
same,normalized growth,"locus YER111C, strain swi4, stronger effect = lower value",0.886 (active)
same,normalized growth,"locus YER155C, strain BEM2 (second series), stronger effect = lower value",0.913
same,normalized growth,"locus YER155C, strain BEM2, stronger effect = lower value",1.01
same,normalized growth,"locus YER167W, strain BCK2, stronger effect = lower value",0.614 (active)
same,normalized growth,"locus YFR010W, strain ubp6, stronger effect = lower value",0.615 (active)
same,normalized growth,"locus YGL078C, strain dbp3, stronger effect = lower value",0.681 (active)
same,normalized growth,"locus YGL086W, strain mad1, stronger effect = lower value",0.595 (active)
same,normalized growth,"locus YGL167C, strain pmr1, stronger effect = lower value",1.01
same,normalized growth,"locus YGL173C, strain kem1, stronger effect = lower value",0.567 (active)
same,normalized growth,"locus YGL227W, strain vid30, stronger effect = lower value",0.885 (active)
same,normalized growth,"locus YGL240W, strain doc1, stronger effect = lower value",0.914
same,normalized growth,"locus YGL248W, strain PDE1, stronger effect = lower value",0.671 (active)
same,normalized growth,"locus YGL253W, strain hxk2, stronger effect = lower value",0.535 (active)
same,normalized growth,"locus YGR078C, strain PAC10, stronger effect = lower value",0.735 (active)
same,normalized growth,"locus YGR135W, strain pre9, stronger effect = lower value",0.709 (active)
same,normalized growth,"locus YGR229C, strain SMI1, stronger effect = lower value",0.694 (active)
same,normalized growth,"locus YGR252W, strain gcn5, stronger effect = lower value",0.544 (active)
same,normalized growth,"locus YHR013C, strain ard1, stronger effect = lower value",0.557 (active)
same,normalized growth,"locus YHR027C, strain rpn1, stronger effect = lower value",0.73 (active)
same,normalized growth,"locus YHR030C, strain SLT2, stronger effect = lower value",0.796 (active) and 0.77 (active)
same,normalized growth,"locus YHR079C, strain IRE1 (second series), stronger effect = lower value",0.535 (active)
same,normalized growth,"locus YHR079C, strain IRE1, stronger effect = lower value",0.763 (active)
same,normalized growth,"locus YHR094C, strain hxt1, stronger effect = lower value",0.801 (active)
same,normalized growth,"locus YHR129C, strain ARP1, stronger effect = lower value",0.808 (active)
same,normalized growth,"locus YHR142W, strain chs7, stronger effect = lower value",0.706 (active)
same,normalized growth,"locus YHR200W, strain rpn10, stronger effect = lower value",0.674 (active)
same,normalized growth,"locus YIL066C, strain RNR3, stronger effect = lower value",0.737 (active)
same,normalized growth,"locus YIL073C, strain SPO22, stronger effect = lower value",0.681
same,normalized growth,"locus YIL125W, strain kgd1, stronger effect = lower value",0.803 (active)
same,normalized growth,"locus YIR030C, strain dcg1, stronger effect = lower value",0.59 (active)
same,normalized growth,"locus YJL092W, strain hpr5, stronger effect = lower value",0.659 (active)
same,normalized growth,"locus YJL095W, strain BCK1 (second series), stronger effect = lower value",0.684 (active)
same,normalized growth,"locus YJL095W, strain BCK1, stronger effect = lower value",0.563 (active) and 0.76 (active)
same,normalized growth,"locus YJL115W, strain asf1, stronger effect = lower value",0.861 (active)
same,normalized growth,"locus YJL129C, strain trk1, stronger effect = lower value",1.05
same,normalized growth,"locus YJL134W, strain LCB3, stronger effect = lower value",1.01
same,normalized growth,"locus YJL154C, strain vps35, stronger effect = lower value",0.993
same,normalized growth,"locus YJL164C, strain tpk1, stronger effect = lower value",0.462 (active)
same,normalized growth,"locus YJL166W, strain qcr8, stronger effect = lower value",0.549 (active)
same,normalized growth,"locus YJL168C, strain set2, stronger effect = lower value",0.972
same,normalized growth,"locus YJL187C, strain SWE1 (second series), stronger effect = lower value",0.524 (active)
same,normalized growth,"locus YJR043C, strain POL32, stronger effect = lower value",0.717 (active)
same,normalized growth,"locus YJR066W, strain TOR1, stronger effect = lower value",0.744 (active)
